Reference: PubChem BioAssay AID1224853 (National Center for Advancing Translational Sciences (NCATS), 2016)
Inconclusive results are not listed. Calls of active or inactive are those of the source. Calls come from the whole dose curve; as a rule, active = well fitted inhibition curve with a large enough effect; inconclusive = small, poorly fitted or top-dose-only effect; inactive = no such curve, though single readings can be large or run the other way.

Assay: Confirmation assay for measurement of the activity of small molecule inhibitors on Zika virus induced Caspase-3 activity in human astrocytoma cells
Conditions: SNB-19 ZIKV-induced caspase-3/7, luminescence, 6 h; series mostly up to 46.1 µM
Procedure, shortened: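 Percent inhibition of Zika-triggered caspase-3 activation is derived from luminescence, scaled between uninfected cells and infected cells. Astrocytoma SNB-19 cells receive compound one hour ahead of a 6 h infection at 2 FFU/cell.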

Potency, active:
COc1ccc(-c2cc(=O)c3c(O)cc(O)cc3o2)cc1O 13.8 µM
Cc1ccc2c(n1)Oc1ccc(C(C)C(=O)OCC(=O)N(C)C)cc1C2 (stereo not drawn) 10.9 µM
COc1cc2nc(N3CCN(C(=O)C4CCCO4)CC3)nc(N)c2cc1OC (stereo not drawn) 17.3 µM
CC(=O)Nc1ccc([C@H](C)C(=O)Nc2ncc(C(C)C)s2)cc1 9.75 µM
CC(=O)Oc1ccccc1C(=O)Nc1ncc([N+](=O)[O-])s1 2.24 µM
CN(C)c1ccc(/C=C2\C(=O)Nc3ccccc32)cc1 10.9 µM
OCc1ccc(-c2ccc(-c3ccc(CO)s3)o2)s1 0.218 µM
O=C(O)[C@@H](c1ccc(OCc2ccc3ccccc3n2)cc1)C1CCCC1 13.8 µM
Nc1ccc2c(c1)CN1C(=O)c3ccccc3C1=N2 3.37 µM
Cc1cccc(C#Cc2ccccc2)n1 4.89 µM
Cc1cccc(/C=C/c2ccccc2)n1 12.3 µM
CC(O)=C(C#N)C(=O)Nc1ccc(C(F)(F)F)cc1 0.869 µM
Cc1oncc1C(=O)Nc1ccc(C(F)(F)F)cc1 3.08 µM
CN1CC(=O)N/C1=N/C(=O)Nc1cccc(Cl)c1 6.9 µM
COc1cccc(-c2ccc(NC(=O)C3=C(C(=O)O)CCC3)c(F)c2)c1 3.46 µM
O=C(OCc1ccccc1)c1ccc(O)cc1 19.5 µM
Cc1nc(-c2ccc(OCC(C)C)c(C#N)c2)sc1C(=O)O 2.45 µM
COCCn1c2c([n+](Cc3cnccn3)c1C)C(=O)c1ccccc1C2=O 4.89 µM
c1ccc2[nH]c(-c3cscn3)nc2c1 12.3 µM
O=C1C[C@@H](c2ccc(O)cc2)Oc2cc(O)cc(O)c21 15.5 µM

Potency, inactive:
CC=CC[C@@H](C)C(=O)[C@H]1C(=O)N[C@@H](C(C)C)C(=O)N(C)CC(=O)N(C)[C@@H](CC(C)C)C(=O)N[C@@H](C(C)C)C(=O)N(C)[C@@H](CC(C)C)C(=O)N[C@@H](C)C(=O)N[C@H](C)C(=O)N(C)[C@@H](CC(C)C)C(=O)N(C)[C@@H](CC(C)C)C(=O)N(C)[C@@H](C(C)C)C(=O)N1C
Cc1ccc(C(=O)c2ccc(CC(=O)O)n2C)cc1
O=C(CS)Nc1ccccc1
C[C@@H](O[C@H]1OCCN(Cc2n[nH]c(=O)[nH]2)[C@@H]1c1ccc(F)cc1)c1cc(C(F)(F)F)cc(C(F)(F)F)c1
CC1=C(CO)C(=O)O[C@@H]([C@@H](C)[C@H]2CC[C@H]3[C@@H]4C[C@H]5O[C@]56[C@@H](O)C=CC(=O)[C@]6(C)[C@@H]4CC[C@]23C)C1
C[C@@H](N)c1ccc(C(=O)Nc2ccnc3[nH]ccc23)cc1
COc1ccc(CC2=NN3C([C@@H](CCc4ccccc4)[C@@H](C)O)=NC(C)C3C(=O)N2)cc1OC (stereo partly drawn)
O=C(O)[C@H](CC(=O)N1C[C@@H]2CCCC[C@H]2C1)Cc1ccccc1
O=C(/C=C/c1ccccc1)NCCO
COc1cc(NC(C)CCCN)c2ncccc2c1 (stereo not drawn)
CC1(C)Cc2c(sc(NC(=S)NC(=O)c3ccccc3)c2C(=O)O)CO1
Nc1ncnc2c1ncn2[C@@H]1O[C@@H](CO)[C@H](O)[C@H]1O
CN(C)c1ccc2cc(C(=O)N[C@@H](CCCN=C(N)CCl)C(=O)NCc3ccccc3)ccc2c1
N[C@H](CSC(c1ccccc1)(c1ccccc1)c1ccccc1)C(=O)O
CCCC(=O)OC[C@@H](OC(=O)CCC)[C@@H](OC(=O)CCC)[C@H](Cn1c2nc(=O)[nH]c(=O)c-2nc2cc(C)c(C)cc21)OC(=O)CCC
O=C(O)c1ccccc1NCCc1ccccc1
O=S(=O)(O)CCSSCCS(=O)(=O)O
Cc1c(N)c(=O)n(-c2ccccc2)n1C
